# Gal4-VP16 FLuc: VP16 counterscreen qHTS for inhibitors of ROR gamma transcriptional activity. 310,000 tested, 3.5% active. Drosophila S2 Gal4-VP16 UAS-luciferase, luminescence, 20 h. Potency, µM (titrated, usually from 53.6 µM), without a hit: at the top dose activity, negative = inhibition, hits mostly inhibitors. AID 2546, 2010;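 also: Gal4-VP16 expression switched on by copper sulfate through the metallothionein promoter; potency is read from the fitted curve at half-maximal effect; nearly all actives have a fitted effect of over 50% in size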
# RORg inh: qHTS for inhibitors of ROR gamma transcriptional activity. AID 2551, 2010. Nuclear receptor ROR-gamma (Mus musculus), P51450. Potency, µM (highest dose often 53.6 µM), inactives show top-dose activity change, negative = inhibition, usual class: inhibitors. 310,000 tested, 5.4% active. Drosophila S2 Gal4-RORgamma UAS-luciferase reporter, 20 h; also: potency is read from the fitted curve at half-maximal effect; nearly all actives have a fitted effect of over 60% in size
# Target sequence (P51450 whole entry, looked up, the tested form may be a part): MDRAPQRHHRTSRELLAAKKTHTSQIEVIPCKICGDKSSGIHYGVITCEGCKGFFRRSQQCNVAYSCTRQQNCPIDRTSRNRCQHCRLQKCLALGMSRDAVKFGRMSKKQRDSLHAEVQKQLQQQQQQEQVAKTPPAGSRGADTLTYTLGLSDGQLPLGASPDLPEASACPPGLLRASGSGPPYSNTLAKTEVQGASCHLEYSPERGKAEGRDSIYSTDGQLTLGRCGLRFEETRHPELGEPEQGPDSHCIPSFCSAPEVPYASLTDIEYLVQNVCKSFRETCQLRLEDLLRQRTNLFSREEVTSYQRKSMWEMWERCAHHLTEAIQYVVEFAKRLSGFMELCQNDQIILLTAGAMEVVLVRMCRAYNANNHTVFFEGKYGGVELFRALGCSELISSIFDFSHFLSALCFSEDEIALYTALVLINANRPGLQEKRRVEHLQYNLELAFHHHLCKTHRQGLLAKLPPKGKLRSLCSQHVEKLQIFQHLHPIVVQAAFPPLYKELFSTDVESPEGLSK
#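 Read-out: Photinus luciferase luminescence; inhibitors lower reporter signal. Insect Schneider cells with Gal4-ROR gamma fusion under metallothionein promoter, UAS reporter; 700 uM final copper sulfate induction, 20 hr, ambient temperature.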
# IL1B secr inh: qHTS for Inhibitors of Inflammasome Signaling: IL-1-beta AlphaLISA Primary Screen. THP-1 LPS/ATP IL-1B secretion, AlphaLISA, 16 h; hits give low values. activity change, % at 57.5 µM. 360,000 tested, 4.7% active. AID 743279, 2014; in the data active = activity change below about -50%; inconclusive = mostly about -30% to -49%
#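 Secreted IL-1B measured by AlphaLISA bead assay after 16 h compound exposure of THP-1 cells; compounds (final up to 57.5 uM) added 1 h before LPS (250 ng/mL) and ATP (1.25 mM) stimulation; lower signal means less secretion.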
# LDHA block: qHTS assay for inhibitors of human lactate dehydrogenase; purified LDHA, NADH/diaphorase-resazurin fluorescence; hits give low values; activity change, % (values are at about 110 or 230 µM); 480,000 tested, 0.15% active; in the data active = activity change below about -30%; inconclusive = mostly about -25% to -30%;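 also: plate controls were DMSO wells for no effect and wells without enzyme for full effect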
#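 Resorufin fluorescence (ex540/em590), read at 0 and 20 min after diaphorase/resazurin addition, reports the NADH left after a 5 min room-temperature reaction of 2 nM human LDH5 with 0.06 mM NADH and 0.2 mM pyruvate.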
# TDP1 cell CPT: qHTS for Inhibitors of human tyrosyl-DNA phosphodiesterase 1 (TDP1): qHTS in cells in presence of CPT; chicken DT40 Tdp1-/-;hTDP1 cells + 20 nM CPT, ATP luminescence, 48 h; Potency, µM (highest dose often 46.2 µM), for the others: at the highest dose activity change, negative = growth inhibition, actives largely listed as inhibitors; 420,000 tested, 12% active; also: potency is read from the fitted curve at half-maximal effect; nearly all actives have a fitted effect of over 55% in size
#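 Chicken DT40 Tdp1-/- cells complemented with human TDP1, 400 cells/well, exposed to compounds plus 20 nM camptothecin for at least 48 h at 37 C; viability read as ATP content by CellTiter-Glo luminescence.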
# TDP1 cell noCPT: qHTS for Inhibitors of human tyrosyl-DNA phosphodiesterase 1 (TDP1): qHTS in cells in absence of CPT; DT40 Tdp1-/- hTDP1 cells, no CPT, ATP luminescence, 48 h; Potency, µM (series often up to 46.2 µM), without a hit: top-dose activity change, negative = growth inhibition, most hits filed as inhibitors; 420,000 tested, 15% active; also: potency is read from the fitted curve at half-maximal effect; nearly all actives have a fitted effect of over 55% in size
#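 Cells were dispensed at 400 per well, compounds added by pin tool, plates incubated ≥48 hr at 37 °C, then CellTiter-Glo added for 30 min at room temperature before luminescence reading. Line: DT40 Tdp1-/- complemented with hTDP1; camptothecin omitted.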
# Active calls of the source: *; ? = inconclusive; . = no result shown; [ ] = dose if it differs, or a comment. An excerpt weighted towards active compounds, which were near 18% of everything screened. Unless noted, calls follow the shape of the dose curve; as a rule, active = well fitted curve in the direction sought with a large enough effect; inconclusive = small, poorly fitted or top-dose-only effect, or another doubt; inactive = no such curve, though single readings can be large; an effect the other way counts as inactive or inconclusive. Unless noted, % is scaled to controls: 0 for no effect and ±100 for the full control effect.
SMILES,Gal4-VP16 FLuc,RORg inh,IL1B secr inh,LDHA block,TDP1 cell CPT,TDP1 cell noCPT
O=C(NC1CCN(C(=O)N2c3ccccc3Sc3ccccc32)CC1)c1ccco1,?,5%,-8,4,?,21µM*
CCN(CC)CCNC(=O)c1ccc2c(c1)NC(=O)C(CS(=O)(=O)Cc1ccc(F)cc1Cl)N2 (stereo not drawn),.,.,.,-6,18µM*,?
COc1ccccc1CN(C)C(=O)c1ccc(COc2ccccc2)cc1,1%,19%,-76*,-2,16µM*,?
Cc1ccc(C)c(NC(=O)c2nc3ccccc3nc2N2CCCC2)c1,.,.,.,11,.,.
COC(=O)[C@]12CCCCC=C1N(Cc1cccc3ccccc13)C(=O)[C@H](CC(=O)N1CCN(C(=O)c3ccco3)CC1)C2,.,.,-19,2,?,?
Clc1ccc2nc(-c3ccncc3)cc(-c3ccccc3)c2c1,-19%,12%,4,-4,-20%,-17%
CC1(C)C(=O)C2(CCCC2)C(=O)OC1c1ccco1 (stereo not drawn),7%,12%,-16,-2,-9%,-17%
CCSc1ncc(Cl)c(C(=O)N(Cc2ccccc2)Cc2ccco2)n1,.,.,.,-8,?,16µM*
CCC(CC)NC(=O)c1cc(S(C)(=O)=O)ccc1C,.,.,.,-13,.,.
CC1C(c2cccs2)=[N+]([O-])C(C)(c2ccc(Cl)cc2)N1O (stereo not drawn),.,.,.,8,.,.
Cc1ccc(NC(=O)c2ncn(CCCNCC3CCCCC3)n2)cc1C,.,.,?,4,?,21µM*
Cc1cccc(C)c1OCc1nc2c3c(ncn2n1)OC1=C(C(=O)CCC1)C3c1ccco1 (stereo not drawn),.,.,.,4,.,.
CCn1ncc2c(C(=O)Nc3cccc(OC)c3)cc(-c3cccs3)nc21,.,.,.,2,.,.
COc1ccc(/C=N/NC(=O)c2ccc3c(c2)OCCO3)cc1[N+](=O)[O-],-1%,20%,-4,-4,3%,2%
COc1cccc(C(=O)Nc2ccc(S(=O)(=O)N(Cc3ccccc3)c3ccccc3)cc2)c1,.,.,.,-7,?,5.8µM*
Cc1ccccc1OCC(O)CN (stereo not drawn),-1%,4%,-7,-6,-9%,-19%
c1c2c(cc3sc(N4CCOCC4)nc13)OCCO2,4.5µM*,3.5µM*,-13,-4,?,18µM*
CC(NC(=O)CCSc1nc(-c2ccco2)cc(C(F)(F)F)n1)c1ccccc1 (stereo not drawn),0%,3%,-30,6,13µM*,?
Cc1cc(C)n(-c2nc(N(C)C)nc(N3CCOCC3)n2)n1,?,3.2µM*,9,-6,-12%,-7%
COc1ccc(NC2=CC(c3ccc(OC)cc3)N(c3ccc(OC)cc3)C2=O)cc1 (stereo not drawn),-11%[10 µM],26%,-2,0,-22%,-27%
CN(CCc1ccccc1)C(=O)c1cccc(NC(=O)Cc2cccc(NC(=O)C3CCN(C(=O)C4CCC4)CC3)c2)c1,.,.,1,2,?,15µM*
CC(C)NC(=O)Cn1c(SCC(=O)N2CCc3ccccc3C2)nc2ccccc21,1%,21%,0,-1,-4%,-11%
COc1ccc(CNC(=O)CCCN2C(=O)CCn3nc(-c4cn(C)c5ccccc45)cc32)cc1,.,.,.,0,-27%,?
Cc1[nH]c2ccc(C(=O)N(C)CCOc3ccccc3)cc2c1C,.,.,.,9,.,.
Cc1ccc(C(CNC(=O)c2cc(=O)c3cc(Cl)ccc3o2)N2CCC(C)CC2)o1 (stereo not drawn),.,.,.,-23,.,.
O=C(COc1ccc(Cl)cc1)Nc1ccc(C(=O)NCc2cccnc2)cc1,-7%,8%,0,-4,12µM*,9.2µM*

# Source: PubChem BioAssay
